The text below walks through data of PubChem BioAssay.

Assay [1] relates to Plasmodium falciparum Sir2 (PF13_0152, Sir2A). In words: pfSir2 binders on small-molecule microarrays, primary screen, biochemical, small-molecule microarray, 635 nm fluorescence (AID 1098).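 Also: score merges spot fluorescence intensity with its signal-to-noise ratio.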 The following applies: small-molecule microarray binding, fluorescence 635 nm; higher = more signal.
Assay [2] is described as follows: small-molecule microarray binders of probe aDKK1, primary screen, biochemical, biotinylated probe, 635/667 nm fluorescence (AID 1099).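 Also: score merges 667nm spot fluorescence with signal to noise across triplicate slides.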 The following applies: higher = more signal.
The nature of assay [3]: small-molecule microarray binders of probe aCHRDL2, primary screen, biochemical, biotinylated probe, 635/667 nm fluorescence (AID 1100). The following applies: higher = more signal.
Assay [4] in a line: splicing luciferase reporter signal modulators, primary screen, spliceosome inhibition project, cell-based, HEK293, splice +/- reporter (AID 1101).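 Also: HEK293 cells carrying a splicing-competent luciferase reporter gene; test concentration not given here.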 The following applies: luminescence, 24 h, higher = more signal, called active from +8 up or from −8 down.
The target in assay [5] is Fibroblast growth factor 10 (Homo sapiens) (UniProt O15520). In words: FGF10 binders on small-molecule microarrays, primary screen, biochemical, small-molecule microarray, 635 nm fluorescence (AID 1102). Conditions: FGF10 binding, fluorescence 635 nm, higher = more signal.
Assay [6] has as its system glycogen synthase kinase-3 (GSK3A per assay name; protocol says GSK3B). As to the kind of experiment: GSK3 binders on small-molecule microarrays, primary screen, biochemical, small-molecule microarray, 635 nm fluorescence, GSK3A (AID 1103). Also: the record names both GSK3A and GSK3B. The following applies: small-molecule microarray binding, fluorescence 635 nm; higher = more signal.
The target of assay [7] is Epidermal growth factor receptor (Homo sapiens) (UniProt P00533). In words: EGFR binders on small-molecule microarrays, primary screen, biochemical, small-molecule microarray, 635 nm fluorescence (AID 1104).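 Also: score merges 667 nm emission intensity with spot signal to noise over triplicate slides.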 Conditions: EGFR binding, higher = more signal.
Assay [8] addresses Follistatin-related protein 3 (Homo sapiens) (UniProt O95633). As to the kind of experiment: FSTL3 binders on small-molecule microarrays, primary screen, biochemical, small-molecule microarray, 635 nm fluorescence (AID 1105).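 Also: score merges emission near 667 nm and signal to noise per printed spot across three slides.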 Conditions: FSTL3 binding, higher = more signal.
The target in assay [9] is Dickkopf-related protein 1 (Homo sapiens) (UniProt O94907). In words: DKK1 binders on small-molecule microarrays, primary screen, biochemical, small-molecule microarray, 635 nm fluorescence scan (AID 1106).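 Also: score merges emission near 667 nm with signal to noise over three replicate slides.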 Conditions: DKK1 binding, higher = more signal.
Assay [10] has as its system Inhibin beta A chain (activin A). In words: INHBA (activin A) binders on microarrays, primary screen, biochemical, small-molecule microarray, 635 nm fluorescence scan (AID 1107).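 Also: mouse activin A protein probed at 4.33 µg/mL on printed slides; score merges bound-protein fluorescence near 667 nm with spot signal-to-noise.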 The following applies: small-molecule microarray binding, higher = more signal.
The subject of assay [11] is Human papillomavirus type 1a protein E7 (residues 44-93). As to the kind of experiment: HPV1a E7 fragment binders on microarrays, primary screen, biochemical, small-molecule microarray, residues 44-93, 635 nm fluorescence (AID 1108).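 Also: E7 fragment applied at 1 µg/mL in TBST for 1 h at 4 C; score combines spot fluorescence with its signal to noise ratio.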 The following applies: small-molecule microarray binding, fluorescence 635 nm; higher = more signal.
Assay [12] can be described thus: modulators of HCV replicon luciferase signal, primary screen, HCV replication inhibitor project, Huh7 cells, luciferase reporter (AID 1109).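 Also: huh7 hepatoma cells harbouring a luciferase neomycin HCV replicon reporter; luciferase luminescence as measure of HCV replicon replication; test concentration not given here.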 The following applies: 48 h, higher = more signal.
In assay [13] the target is Left-right determination factor 2 (Homo sapiens) (UniProt O00292). In words: LEFTY2 binders on small-molecule microarrays, primary screen, biochemical, small-molecule microarray, 635 nm fluorescence scan (AID 1110). Conditions: LEFTY2 binding, higher = more signal.
In assay [14] the target is Calmodulin-1 (Homo sapiens) (UniProt P0DP23). As to the kind of experiment: CALM1 binders on microarrays, EGTA buffer, profiling panel, biochemical, small-molecule microarray, Cy5-labelled CALM1 (AID 1111).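 Also: labelled calmodulin applied in Tris saline Tween buffer holding calcium plus EGTA and DTT.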 Conditions: Cy5-CALM1 binding fluorescence, higher = more signal.
Assay [15] shares this target. In words: calcium-bound CALM1 binders on microarrays, profiling panel, artefact control for SMM control-protein annotation, biochemical, small-molecule microarray, Cy5-labelled CALM1, plus calcium (AID 1112).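 Also: score merges spot fluorescence with signal to noise from triplicate slides.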 Conditions: Cy5-CALM1 binding fluorescence, higher = more signal.
Assay [16] in a line: small-molecule microarray binders of probe aWnt5a, primary screen, biochemical, biotinylated probe, 635/667 nm fluorescence (AID 1113).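 Also: score merges 667 nm fluorescence intensity with signal-to-noise per printed feature.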 Conditions: higher = more signal.
Assay [17] is described as follows: small-molecule microarray binders of probe aShh, primary screen, biochemical, biotinylated probe, 635/667 nm fluorescence (AID 1114).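 Also: probe is biotin-labelled aShh protein from a stem cell growth factor screen; measures binding of labelled protein to compounds printed on the slide; score merges feature fluorescence at 667 nm with signal-to-noise.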 Conditions: higher = more signal.
Assay [18] in a line: small-molecule microarray binders of probe aNog, primary screen, biochemical, biotinylated probe, 635/667 nm fluorescence (AID 1115).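 Also: probe is biotinylated aNog protein used at 0.15 µg/mL for 1 h at 4 C; z-score combines 667 nm fluorescence of each spot with its signal to noise.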 Conditions: higher = more signal.
Assay [19] deals with Torsin-1A-interacting protein 1 (Homo sapiens) (UniProt Q5JTV8). As to the kind of experiment: LAP1 binders from COS7 cell lysate, primary screen, small-molecule microarray, 635/667 nm fluorescence (AID 1116). Conditions: COS7-hLAP1 lysate binding, 635 nm fluorescence, higher = more signal.
The target of assay [20] is Alpha-bungarotoxin (Bungarus multicinctus) (UniProt P60615). As to the kind of experiment: alpha-bungarotoxin binders on microarray, profiling panel, artefact control for SMM control protein annotation, biochemical, small-molecule microarray, Alexa647 label, 635/667 nm fluorescence (AID 1117). The following applies: alpha-BTX-A647 binding fluorescence, higher = more signal.

SMILES strings stand for the structures. Activity calls are given as the source filed them.

Sequence of Left-right determination factor 2 (Homo sapiens) (O00292 whole entry, looked up): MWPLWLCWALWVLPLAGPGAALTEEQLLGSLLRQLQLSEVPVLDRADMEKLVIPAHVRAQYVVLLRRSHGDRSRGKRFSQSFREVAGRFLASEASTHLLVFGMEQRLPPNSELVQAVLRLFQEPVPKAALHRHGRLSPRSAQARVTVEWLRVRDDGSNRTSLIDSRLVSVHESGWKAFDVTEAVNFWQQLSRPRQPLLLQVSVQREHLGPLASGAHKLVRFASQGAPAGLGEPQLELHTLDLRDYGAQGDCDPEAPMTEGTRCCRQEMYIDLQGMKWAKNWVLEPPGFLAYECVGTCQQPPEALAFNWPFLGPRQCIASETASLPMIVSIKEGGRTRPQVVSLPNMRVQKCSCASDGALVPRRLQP
Sequence of Fibroblast growth factor 10 (Homo sapiens) (O15520 whole entry, looked up): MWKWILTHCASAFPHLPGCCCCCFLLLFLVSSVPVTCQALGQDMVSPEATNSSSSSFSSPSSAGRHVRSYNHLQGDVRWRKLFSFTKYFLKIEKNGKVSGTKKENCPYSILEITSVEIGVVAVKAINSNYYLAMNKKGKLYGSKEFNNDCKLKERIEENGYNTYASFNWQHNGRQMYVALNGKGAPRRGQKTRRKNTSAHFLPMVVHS
Sequence of Dickkopf-related protein 1 (Homo sapiens) (O94907 whole entry, looked up): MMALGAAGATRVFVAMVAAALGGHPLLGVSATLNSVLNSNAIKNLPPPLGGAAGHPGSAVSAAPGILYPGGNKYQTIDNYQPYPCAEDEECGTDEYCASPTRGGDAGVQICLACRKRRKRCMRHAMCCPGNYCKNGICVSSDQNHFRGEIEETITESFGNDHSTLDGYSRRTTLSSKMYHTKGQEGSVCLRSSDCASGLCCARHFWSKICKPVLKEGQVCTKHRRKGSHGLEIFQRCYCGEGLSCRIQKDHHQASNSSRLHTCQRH
Sequence of Torsin-1A-interacting protein 1 (Homo sapiens) (Q5JTV8 whole entry, looked up): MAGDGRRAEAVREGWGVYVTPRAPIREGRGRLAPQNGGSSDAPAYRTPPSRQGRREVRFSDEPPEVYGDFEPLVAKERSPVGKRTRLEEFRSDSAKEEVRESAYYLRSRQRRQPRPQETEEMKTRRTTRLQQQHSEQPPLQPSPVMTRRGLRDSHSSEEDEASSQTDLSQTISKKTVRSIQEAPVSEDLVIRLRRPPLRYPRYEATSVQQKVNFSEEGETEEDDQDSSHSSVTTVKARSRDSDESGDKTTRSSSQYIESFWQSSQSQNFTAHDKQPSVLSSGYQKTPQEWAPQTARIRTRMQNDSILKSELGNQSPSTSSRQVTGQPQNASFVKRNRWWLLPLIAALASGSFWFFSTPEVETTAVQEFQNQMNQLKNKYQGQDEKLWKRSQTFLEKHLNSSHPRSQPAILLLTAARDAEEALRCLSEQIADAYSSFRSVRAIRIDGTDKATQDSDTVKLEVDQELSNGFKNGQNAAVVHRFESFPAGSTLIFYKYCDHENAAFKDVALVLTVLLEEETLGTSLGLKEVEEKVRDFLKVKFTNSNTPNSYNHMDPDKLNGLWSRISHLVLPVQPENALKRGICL
Sequence of Epidermal growth factor receptor (Homo sapiens) (P00533 whole entry, looked up): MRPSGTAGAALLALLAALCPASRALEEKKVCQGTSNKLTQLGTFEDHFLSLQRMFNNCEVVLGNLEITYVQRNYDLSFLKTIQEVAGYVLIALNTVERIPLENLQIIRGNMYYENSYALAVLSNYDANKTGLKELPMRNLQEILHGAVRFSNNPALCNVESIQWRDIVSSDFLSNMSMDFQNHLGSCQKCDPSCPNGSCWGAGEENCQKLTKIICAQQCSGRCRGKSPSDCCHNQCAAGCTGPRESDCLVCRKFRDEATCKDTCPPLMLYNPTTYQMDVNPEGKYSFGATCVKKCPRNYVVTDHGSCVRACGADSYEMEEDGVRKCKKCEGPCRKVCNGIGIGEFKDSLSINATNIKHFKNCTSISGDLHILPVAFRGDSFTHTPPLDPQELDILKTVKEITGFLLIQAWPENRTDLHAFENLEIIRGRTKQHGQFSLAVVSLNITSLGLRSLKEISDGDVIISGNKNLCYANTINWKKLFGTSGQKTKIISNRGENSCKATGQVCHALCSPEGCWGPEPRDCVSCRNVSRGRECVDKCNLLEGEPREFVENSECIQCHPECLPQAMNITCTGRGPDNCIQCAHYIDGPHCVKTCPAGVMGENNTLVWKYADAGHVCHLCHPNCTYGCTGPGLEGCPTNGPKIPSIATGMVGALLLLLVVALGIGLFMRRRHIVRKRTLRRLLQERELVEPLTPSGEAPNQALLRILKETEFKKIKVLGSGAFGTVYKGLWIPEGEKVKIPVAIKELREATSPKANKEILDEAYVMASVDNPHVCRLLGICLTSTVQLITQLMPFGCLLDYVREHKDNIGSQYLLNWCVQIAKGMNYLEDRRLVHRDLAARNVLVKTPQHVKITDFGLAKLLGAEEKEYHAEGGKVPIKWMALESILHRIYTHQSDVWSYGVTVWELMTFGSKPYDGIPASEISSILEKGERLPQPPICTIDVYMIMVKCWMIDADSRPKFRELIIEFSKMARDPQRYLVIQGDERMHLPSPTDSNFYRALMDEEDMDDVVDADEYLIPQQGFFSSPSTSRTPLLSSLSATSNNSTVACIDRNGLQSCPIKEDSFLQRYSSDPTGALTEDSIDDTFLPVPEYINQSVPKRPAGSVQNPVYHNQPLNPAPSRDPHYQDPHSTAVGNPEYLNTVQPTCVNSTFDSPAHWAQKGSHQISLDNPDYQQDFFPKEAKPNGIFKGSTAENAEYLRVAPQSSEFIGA
Sequence of Alpha-bungarotoxin (Bungarus multicinctus) (P60615 whole entry, looked up): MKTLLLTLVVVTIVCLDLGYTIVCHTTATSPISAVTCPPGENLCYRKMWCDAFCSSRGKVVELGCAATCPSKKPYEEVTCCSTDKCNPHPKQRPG
Sequence of Follistatin-related protein 3 (Homo sapiens) (O95633 whole entry, looked up): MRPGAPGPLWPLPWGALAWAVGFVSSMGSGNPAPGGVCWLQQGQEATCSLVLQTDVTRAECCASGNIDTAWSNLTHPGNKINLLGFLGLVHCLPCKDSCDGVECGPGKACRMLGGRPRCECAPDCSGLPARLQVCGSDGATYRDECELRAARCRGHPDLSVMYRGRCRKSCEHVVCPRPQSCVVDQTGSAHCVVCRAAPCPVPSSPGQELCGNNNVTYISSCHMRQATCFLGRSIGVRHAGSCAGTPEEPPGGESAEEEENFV

Regarding `CCCN1C(=O)[C@@]2(c3ccc([N+](=O)[O-])cc3)CC(=O)N(CC34CC5CC(CC(C5)C3)C4)[C@@H]2c2ccc(CO)cc21`, the composite z-score was -0.596 in [1]; 0.0721 in [2]; 0.342 in assay [3]; -0.334 in [5]; -0.619 in [6]; -0.381 in assay [7]. The composite z-score was -0.701 in assay [8]; -0.626 in [9]; 0.378 in assay [10]; 0.0595 in assay [11]; -0.242 in assay [13]; -0.0921 in assay [14]. For the same compound, the composite z-score in assay [15] is -0.647; in assay [16], -0.0203; in [17] it was -0.0519; in assay [18] it was -0.873; in assay [19], -0.38; in assay [20], -0.0061. The z-score was 0.331 (inactive) in assay [4] and -0.767 in assay [12].
For the compound `COCCOC(=O)N1C(=O)[C@@]2(c3cc(C#CC4(O)CCCCCC4)ccc31)[C@H](c1ccc(O)cc1)N1[C@H](c3ccccc3)[C@H](c3ccccc3)OC(=O)[C@H]1[C@@H]2C(=O)N1CCCCCCC1`, the composite z-score stood at 1.08 in assay [1]; 1.2 in assay [2]; 0.771 in assay [3]; 1.28 in [5]; 1.29 in [6]; 0.314 in [7]. The composite z-score in assay [8] is 1.05; in assay [9] it was 0.112; in assay [10], 1.72; in assay [11] it was -0.622; in assay [13] it was 0.298; in [14], -0.39. Moreover, the composite z-score is -0.631 in [15]; 0.0742 in [16]; 0.0907 in assay [17]; 2.25 in assay [18]; 1.88 in assay [19]; 0.88 in assay [20]. Further, the z-score in assay [4] was -0.803 (inactive); in assay [12] it was -1.05.
Turning to `CC(C)NC(=O)[C@@H]1c2ccccc2C(=O)N(Cc2ccccc2C(F)(F)F)[C@H]1c1ccc(CO)cc1`, the composite z-score was 1.68 in assay [1]; 1.35 in assay [2]; 0.218 in assay [3]; 0.697 in assay [5]; -0.295 in assay [6]; -0.08 in assay [7]. The composite z-score in assay [8] is 0.147; in [9], -0.393; in assay [10], -0.349; in [11] it was 0.464; in [13], -1.27; in assay [14], -0.588. For the same compound, the composite z-score in assay [15] was -0.721; in assay [16], 0.4; in assay [17], 0.0649; in assay [18] it was -1.04; in assay [19] it was 0.0048; in assay [20], -0.198. Further, the z-score in [4] is 0.438 (inactive); in [12], -0.692.
Turning to `CN1C(=O)C2C(C1=O)C1C=C(CCCO)C2C(C2CC2)N1Cc1cccc(OC(F)(F)F)c1` (stereo not given), the composite z-score in [1] is 1.79; in assay [2], -0.656; in assay [3], 0.512; in assay [5] it was -0.268; in [6], 0.393; in assay [7] it was -0.783. The composite z-score in assay [8] was 0.0703; in assay [9], -0.521; in [10], 0.722; in [11], 1.4; in assay [13], -0.306; in assay [14], 0.807. Further, the composite z-score was 0.951 in [15]; -0.0944 in [16]; -0.0709 in assay [17]; -0.0964 in [18]; 1.56 in [19]; 0.786 in [20]. The z-score in assay [4] is -0.511 (inactive); in assay [12], -1.4.
Regarding `CC(C)(C)OC(=O)CC[C@]1(C(=O)NCC(O)CO)N=C(c2ccc(OCCCO)cc2)O[C@H]1c1ccccc1N=[N+]=[N-]` (stereo not given in full), the composite z-score in [1] was 1.18; in assay [2], 1.24; in assay [3], 1.31; in [5] it was 1.4; in assay [6], -0.0629; in assay [7], -0.0913. Besides, the composite z-score is 0.352 in assay [8]; 0.175 in [9]; -0.0171 in assay [10]; 0.438 in assay [11]; 0.0607 in [13]; 1.28 in [14]. In addition, the composite z-score in assay [15] is 0.434; in assay [16], 0.0775; in assay [17], -0.221; in assay [18], 1.36; in [19], 2.06; in [20] it was 0.931. Further, the z-score in assay [4] is -0.254 (inactive); in assay [12], 1.18.
